Bioassay records: PubChem BioAssay, The Scripps Research Institute Molecular Screening Center
GALR2 blocker: antagonists of human galanin receptor 2 (GALR2); O43603; GALR2-expressing cells, antagonist mode; inhibition, % at 4 µM; 0.39% of 140,000 active;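 further: cells stimulated with galanin 1-16 at roughly its EC80; 0% = agonist challenge control and 100% = basal control without agonist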
S1P2 antag: antagonists of human S1P2 receptor | inhibition, % at 5 µM | AID 736 | 0.21% of 97,000 active | O95136 | cell-based S1P2 antagonist assay, inhibition at 5 uM; in the data active means inhibition above about 45%;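 further: CRE beta-lactamase reporter cells expressing human S1P2 stimulated with S1P; 0% = agonist at EC80 alone and 100% = agonist plus reference antagonist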
Target sequence (O95136 whole entry, looked up): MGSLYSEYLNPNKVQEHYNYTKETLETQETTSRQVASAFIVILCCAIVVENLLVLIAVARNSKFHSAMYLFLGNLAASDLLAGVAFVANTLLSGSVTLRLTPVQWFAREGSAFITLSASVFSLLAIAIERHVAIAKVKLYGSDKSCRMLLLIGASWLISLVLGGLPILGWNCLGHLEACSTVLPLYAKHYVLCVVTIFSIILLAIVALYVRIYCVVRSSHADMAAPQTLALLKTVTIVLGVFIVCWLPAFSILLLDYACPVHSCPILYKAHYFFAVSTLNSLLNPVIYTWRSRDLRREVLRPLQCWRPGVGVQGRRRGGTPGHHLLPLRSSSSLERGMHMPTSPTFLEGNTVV
GALR2 agonist: agonists of human galanin receptor 2 (GALR2); O43603; GALR2-expressing cells, agonist activation read-out; activation, % (concentration not given with the values); AID 803; 0.48% of 140,000 active; in the data active means activation above about 5%, passing the limit was not always enough;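 further: 0% = vehicle buffer wells and 100% = reference agonist at full effect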
S1P2 agonist: activates the human S1P2 receptor. activation, % at 4.5 µM. S1P2-expressing cell line, agonist reporter read-out. 0.46% of 97,000 active. O95136; in the data active means activation above about 16%;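 further: 0% = vehicle low control and 100% = maximal reference agonist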
GALR2 blk conf: GALR2 (human) antagonism confirmed; shares compounds with GALR2 blocker; GALR2-expressing cells, antagonist mode, inhibition; inhibition, % at 4 µM; 60% of 480 active; AID 866;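 further: cells stimulated with galanin at about its EC80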
BLA inhib ctr: inhibits beta-lactamase reporter in GALR2 antagonist counterscreen; shares compounds with GALR2 blocker; 36% of 480 active; inhibition, % at 4.2 µM; CHO NFAT-BLA reporter, beta-lactamase FRET, thapsigargin-stimulated;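 active means inhibition above the mean inhibition across tested compounds plus 3 SD, cut at about 27% in these data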;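 further: 0% = 500 nM thapsigargin stimulated wells and 100% = unstimulated BSA only wells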
Numbers without * were called inactive; · = no result given; ! = repeats disagree. Shown are actives, neighbours in structure and some others; about 1.2% of the full set was active somewhere. Unless noted, no stated cut-off is given here; in the data, active means inhibition above about 27%; inactive means the rest.

SMILES	GALR2 blocker	S1P2 antag	GALR2 agonist	S1P2 agonist	GALR2 blk conf	BLA inhib ctr
Cc1cc(C)c(S(=O)(=O)N2CCCCC2)c(C)c1N(C)S(=O)(=O)c1ccccc1	0	26	1	-5	·	·
Cc1ccc(Cn2ncc(Cl)c(Cl)c2=O)cc1	22	·	0	·	·	·
COc1ccc(NC(=O)c2c(Nc3ccccc3)sc(C(=O)c3ccc(F)cc3)c2N)cc1	-3	44	-3	-5	·	·
CCCCNC(=O)COC(=O)c1c2c(nc3ccccc13)/C(=C/c1cccs1)CC2	27*	·	8.0*	·	41*	51*
COc1ccc(S(=O)(=O)Nc2ccc(O)c(Sc3ncn[nH]3)c2)cc1	3	-24	-1	1	·	·
O=C(Cc1ccccc1)NNC(=O)c1cnccn1	5	·	-1	·	·	·
CCCCCn1c(=NC(C)=O)c(C#N)cc2c(=O)n3ccccc3nc21	2	-36	2	9	·	·
CCCCCCCCCCn1c2c(c(=N)c3c1CCC3)CCC2	36*	87*	-4	-5	30*	57*
Nc1nnc(SCC(=O)c2ccccc2)s1	0	-11	-2	-5	·	·
N#CC(C#N)=C1C=CC=CN1/C(=C\c1ccco1)C(=O)c1ccc(Cl)cc1	68*	·	-1	·	60*	71*
O=C(Cn1ncc(Cl)c(Cl)c1=O)NCC1CCCCC1	47*	·	1	·	33*	18
COCCCN(C(=O)c1ccco1)c1nc(-c2cc(OC)ccc2OC)cs1	85*	-3	-1	-2	5	12
CC(=O)c1c(C)[nH]c(C(=O)OCC(=O)Nc2ccc(Cl)cc2[N+](=O)[O-])c1C	36*	·	0	·	51*	19
COc1ccc(/C=N/NC(=O)c2ccc(N(C)S(=O)(=O)c3ccccc3)cc2)cc1OC	8	·	-2	·	·	·
O=c1c(Cl)c(Cl)cnn1-c1ccccc1	88*	·	-3	·	92*	78*
Cc1ccccc1-c1nc2ccccc2[nH]1	-1	-14	-2	0	·	·
N#C/C(=C\c1ccc(Sc2ccc(Cl)cc2)o1)c1nc2ccccc2[nH]1	32*	·	0	·	35*	29*
Cc1nc2ccccn2c1C(=O)NNS(=O)(=O)c1ccc(C(C)(C)C)cc1	30*	·	-2	·	20	10
CC1=C(C)/C(=N\OS(=O)(=O)c2ccccc2)C=CC1=O	77*	96*	-2	-1	78*	71*
Cn1c(SCC(=O)Nc2ccc3cn[nH]c3c2)nnc1-c1cccs1	30*	10	-2	-6	18	14
COc1ccc(C(=O)c2sc3nc(-c4ccccc4)ccc3c2N)cc1	32*	·	-2	·	42*	49*
CCCCOc1ncnc2c1[nH]c1ccccc12	36*	31	-2	-10	45*	14
COc1ccc(NC(=O)/C(Cl)=C(/Cl)S(=O)(=O)Cc2ccccc2)cn1	82*	104*	-2	-10	92*	92*
CN(C)CCCNC(CC(=O)Nc1cccc([N+](=O)[O-])c1)C(=O)O (stereo not given)	-17	·	0	·	·	·
Cc1ccc(Cn2cccc(-c3nc4ccccc4s3)c2=O)cc1	-18	-71	65*	77*	·	·
SMILES	GALR2 blocker	S1P2 antag	GALR2 agonist	S1P2 agonist	GALR2 blk conf	BLA inhib ctr
CC1(C)Cc2c(C#N)c(NCc3ccco3)nc(-c3ccco3)c2CO1	4	·	-2	·	·	·
CC(CC(=O)c1cccs1)CC(=O)c1cccs1	33*	15	-4	-9	9	5
CCC1C/C(=C\c2cccnc2)C(=O)/C(=C/c2cccnc2)C1 (stereo not given)	36*	·	-3	·	46*	21
O=[N+]([O-])c1ccc(N/N=C/c2cn(Cc3ccc(F)cc3)c3ccccc23)nc1	19	·	-1	·	·	·
O=C(Cn1ncc(Cl)c(Cl)c1=O)c1ccc(Cl)cc1	22	43	-1	-7	·	·
Oc1ccc(Nc2nc3ccccc3nc2Nc2ccc(O)cc2)cc1	32*	21	0	-1	34*	33*
COc1cccc(-n2nnnc2S(C)(=O)=O)c1	33*	17	-3	-7	55*	58*
O=C1C=C(Nc2ccc(Cl)cc2)CC(c2ccccc2)C1 (stereo not given)	4	·	-1	·	·	·
O=C(NC(Cc1ccccc1)C(=O)Oc1ccc2c(C(F)(F)F)cc(=O)oc2c1)OCc1ccccc1 (stereo not given)	32*	·	0	·	20	23
N#Cc1cc2c(nc1SCc1nc3ccccc3[nH]1)CCC2	28*	14	0	0	30*	16
CCOC(=O)c1ccc(NC(=O)c2ccccc2[N+](=O)[O-])cc1	0	·	-1	·	·	·
O=C(O)Cc1sc(N/N=C\c2ccccc2)nc1-c1ccccc1	29*	·	-1	·	11	1
CCCCNS(=O)(=O)c1ccc(S(=O)(=O)NCc2ccncc2)cc1	27*	19	-2	-4	20	13
CN(Cc1ccccc1)C(=O)c1ccccc1Br	-1	·	0	·	·	·
CCOCCCn1c(=N)c(C(=O)NCc2ccc3c(c2)OCO3)cc2c(=O)n3ccccc3nc21	-7	-18	1	0	·	·
Nc1ccc2c(c1)C/C(=C/c1ccco1)C2=O	29*	·	-2	·	33*	36*
O=C(CSc1nnnn1C1CC2CCC1C2)Nc1ccnc2ccccc12 (stereo not given)	45*	·	0	·	64*	20
COc1ccc(C(=O)NC(NC(=S)Nc2ccc(S(N)(=O)=O)cc2)C(Cl)(Cl)Cl)cc1 (stereo not given)	-7	23	-1	-6	·	·
Cc1ccc(NC(=S)NNC(=O)c2nnn(-c3ccccc3)c2C)cc1	-4	·	-2	·	·	·
C=CCN(C(=O)c1cccc(S(=O)(=O)N2CCN(C)CC2)c1)c1nc(-c2ccccc2)cs1	-19	-6	-1	2	·	·
[O-][N+]1=c2ccc(Nc3ccccc3)cc2=NC12CCCCC2	12	48*	-3	-11	·	·
Cc1ccc(NC(=O)CN2C(=O)NC3(CCc4ccccc43)C2=O)cc1Cl (stereo not given)	28*	16	-4	-6	4	-1
C#CC(=O)N(c1ccc(OC)c(OC)c1)C(C(=O)NC1CCCC1)c1cccs1 (stereo not given)	41*	35	-2	-12	54*	51*
COc1cccc(C2=CC(c3ccc(N(C)C)cc3)n3ncnc3N2)c1 (stereo not given)	8	-8	1	-1	·	·
CCOC(=O)c1sc(Nc2cccc(C)c2C)nc1C	-7	-15	-2	-5	·	·
COc1ccc(Cc2nc(C(=O)NCc3ccccc3OC)cs2)cc1	3	1	-1	-4	·	·
COc1cc(N2CCCC2)c(OC)cc1/C=C(/C#N)c1ccc(Br)cc1	63*	23	-3	0	11	17
CCOc1ccc2c(c1)C(C)=CC(C)(C)N2C(=O)Nc1ccccc1	29*	5	-1	1	8	5
O=C(COc1ncnc2c(Cl)cc(Cl)cc12)Nc1cc([N+](=O)[O-])ccc1Cl	-4	·	0	·	·	·
